# PP1 counter: blocks human PP1-alpha phosphatase, a PP5 counter-screen | P62136 | purified PP1alpha, OMFP fluorescence | inhibition, % at 6.7 µM | 320,000 compounds, 0.9% hits | AID 2235;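 active means inhibition above the mean inhibition of all tested compounds plus 3 SD, computed separately for each screening campaign, cut at about 15% in these data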
# Target sequence (P62136 whole entry, looked up): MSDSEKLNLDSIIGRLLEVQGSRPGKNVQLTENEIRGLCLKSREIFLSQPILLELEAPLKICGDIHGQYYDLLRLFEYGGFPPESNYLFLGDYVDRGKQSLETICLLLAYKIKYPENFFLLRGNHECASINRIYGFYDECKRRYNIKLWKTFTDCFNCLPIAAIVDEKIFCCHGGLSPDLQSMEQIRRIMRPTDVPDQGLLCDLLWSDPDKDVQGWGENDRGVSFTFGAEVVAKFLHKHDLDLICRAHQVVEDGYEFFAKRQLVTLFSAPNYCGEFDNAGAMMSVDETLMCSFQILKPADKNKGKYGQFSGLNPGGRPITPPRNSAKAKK
# ALR inh: inhibitors of human sulfhydryl oxidase ALR. P55789. purified ALR, DTT oxidation, H2O2 HRP-luminol luminescence. inhibition, % (no concentration beside the values). 290,000 compounds, 3.8% hits. AID 485317;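 active means mean replicate inhibition above about 79%, with every replicate also reaching it, limit read from the data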
# Target sequence (P55789 whole entry, looked up): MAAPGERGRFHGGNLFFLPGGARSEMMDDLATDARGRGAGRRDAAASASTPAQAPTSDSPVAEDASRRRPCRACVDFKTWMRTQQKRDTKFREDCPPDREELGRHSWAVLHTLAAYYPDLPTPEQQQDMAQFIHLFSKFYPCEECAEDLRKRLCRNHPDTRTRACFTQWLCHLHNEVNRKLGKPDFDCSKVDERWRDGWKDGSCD
# PP5 primary: blocks human protein phosphatase 5 activity | purified PP5c, OMFP substrate fluorescence | AID 1987 | P53041 | 320,000 compounds, 0.18% hits | inhibition, % at 6.7 µM;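 active means inhibition above the campaign's mean inhibition across all tested compounds plus 3 SD, cut at about 9.5% in these data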;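 further: 0% = DMSO only and 100% = 100 µM cantharidin control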
# CSC inhib: cancer stem cell inhibition | 300,000 compounds, 1.1% hits | cancer stem cell-like cells viability, luminescence | inhibition, % at 7.5 µM; in the data active means inhibition above about 75%; tested in HMLE shEcad cells
# Calb FLC: affects C. albicans growth with fluconazole. C. albicans CaCi-2 (fluconazole-resistant clinical isolate) + fluconazole, Alamar Blue growth, 48 h. growth inhibition, % (no concentration beside the values). 300,000 compounds, 0.57% hits. AID 1979;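 active means growth inhibition above about 58% in most replicates, limit read from the data, passing the limit was not always enough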;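 further: all wells also contain fluconazole at 8 µg/ml as a sub-toxic cotreatment; 0% = median of DMSO wells and 100% = median of geldanamycin control wells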
# Starred values were filed as active, the others as inactive; ? = inconclusive; / = no result shown. A selection: hits, their analogues and other compounds. The true share with any hit is near 5.4%.
SMILES,PP1 counter,ALR inh,PP5 primary,CSC inhib,Calb FLC
CS/C(=C\[N+](=O)[O-])Nc1ccccc1,4,80*,-1,-17,12
Cc1nonc1C(=O)N1CCCC(N2CCN(c3ccc(F)cc3)CC2)C1 (stereo not drawn),/,98*,/,-4,5
O=C(NCc1ccc2c(c1)OCO2)c1ccc(-c2ccc(Cl)cc2)o1,9,-6,6,20,-24
CC(=O)N(C(C)=O)c1ncnc2c1c(-c1ccc(Cl)cc1)nn2C(C)(C)C,-4,-4,0,29,62
Cc1ccc(C(=O)Nc2ccc(C(=O)N/N=C/c3ccncc3)cc2)cc1,16*,-3,-1,-8,-18
O=C(CNC(=O)c1ccccc1F)OCn1nnc2ccccc2c1=O,-4,2,-3,-6,/
Cc1cccc(C(=O)OCC(=O)Nc2c(C)nn(-c3ccccc3)c2C)c1O,-8,-3,3,-16,2
CCOC(=O)CSc1nc2sc3c(c2c(=O)n1-c1ccc(C)cc1)CCN(C)C3,/,99*,/,-3,2
C/C(=N\NC(=O)c1nnn(-c2nonc2N)c1CN(C)c1ccccc1)c1ccc(O)cc1,4,60,3,10,/
O=C(Oc1c(CN2CCOCC2)cc(Cl)c2cccnc12)c1ccccc1F,10,/,2,22,102*
CCn1c2ccccc2c2cc(NS(=O)(=O)c3ccc(C)cc3)ccc21,3,/,6,84*,-2
Cn1nc(C(C)(C)C)cc1C(=O)Sc1cccc(Br)c1,-2,99*,0,-2,-17
CCC1C(C#N)=C(SCC(N)=O)NC2=C1C(=O)CC(C)(C)C2 (stereo not drawn),-2,97*,0,9,-5
O=C(O)c1cc(NN=C2CCN(Cc3ccccc3)CC2)ccc1Cl,-5,-7,1,-11,6
O=C(NCc1cccnc1)/C(=C/c1ccc(-c2cccc(Cl)c2)o1)S(=O)(=O)c1ccccc1,1,59,-1,100*,12
CCn1c(C)nc2cc(-c3nc4n(n3)Cc3ccccc3-4)ccc21,1,-5,3,92*,13
CCSc1nnc(-c2sc3nnc(-c4ccccc4)c(-c4ccccc4)c3c2N)o1,5,/,2,120*,5
C1CCCCCC2(CCCCC1)OCC(CN1CCOCC1)O2 (stereo not drawn),-1,/,-1,-2,9
O=C1C(=O)N(CCO)C(c2ccccc2[N+](=O)[O-])/C1=C(\O)c1ccccc1 (stereo not drawn),0,-10,0,-3,-3
CCCC(=O)Nc1ccc(N2CCCCC2)cc1,-4,82*,1,-7,-9
O=c1oc2ccccc2c(O)c1Cc1cc(Cl)c2cccnc2c1O,16*,-2,-2,?,84*
Cc1ccc(S(=O)(=O)Nc2cccc3ncccc23)cc1,-1,0,2,-6,-3
COc1ccc(-c2nc(CS(=O)(=O)CC(=O)NCCCc3ccccc3)c(C)o2)cc1,-1,?,0,1,3
COc1cc(OC)cc(C(=O)NC(=S)NNC(=O)[C@H]2C[C@@H]2c2ccccc2)c1,-2,99*,2,26,-27
O=C(Nc1ccc(O)cc1)c1ccc(C(=O)c2ccccc2)o1,-4,97*,-1,22,-10
SMILES,PP1 counter,ALR inh,PP5 primary,CSC inhib,Calb FLC
Cc1cccc(NCc2n[nH]c(=S)n2-c2ccccc2)c1,-2,42,4,-1,3
Cc1nn2c(-n3ccnc3C)c3c(nc2c1-c1ccccc1)CCC3,-2,2,0,/,11
CCC(C)NC(=O)CS(=O)Cc1nc(-c2ccccc2C)oc1C (stereo not drawn),-1,98*,1,-8,-7
Cc1ccc(NC(=O)CSCC(=O)N(C)CC(=O)Nc2cccc(F)c2)cc1,-3,99*,1,-18,2
COc1cc(O)c(C(CCN2CCN(c3ccccc3)CC2)c2ccc(N(C)C)cc2)c(OC)c1 (stereo not drawn),3,-14,6,8,-19
CCOC(=O)C(=O)NNc1ccc(Cl)cc1,1,100*,2,82*,-20
CCN1CCCC1CNC(=O)c1ccc(Sc2ccc(F)cc2)c([N+](=O)[O-])c1 (stereo not drawn),1,/,-1,79*,2
CCOC(=O)C1=C(C)N=c2s/c(=C\c3cccc(OCC(=O)O)c3)c(=O)n2C1c1ccccc1OC (stereo not drawn),-1,2,3,14,-6
O=C(/C=C/c1ccc2c(c1)OCO2)Nc1cccnc1,-6,-17,-3,83*,-15
CCNC(=O)C1CC(=O)N(c2ccc(Br)cc2)C1 (stereo not drawn),-4,-6,0,-8,-2
Cc1c(C(=O)O)sc2ncnc(N3CCCCC3C)c12 (stereo not drawn),-3,1,1,-3,-2
CCOC(=O)c1ccc(S(=O)(=O)N2CC(=O)Nc3ccccc32)cc1,-2,99*,1,20,-2
COc1ccc(-n2c(SCC(=O)Nc3ccc(Cl)cc3)nc(O)c(Cc3ccccc3)c2=O)cc1,3,56,3,-2,-2
O=C1CCCCC1C(Nc1ccc(Cl)cc1)c1ccccc1 (stereo not drawn),-1,98*,-1,36,?
O=C(Nc1ccc(S(=O)(=O)Nc2ncccn2)cc1)C1=COCCO1,2,97*,-2,-9,7
CC(C)(C)NS(=O)(=O)c1ccc2nc(NC(=O)Cc3cccs3)sc2c1,0,-3,2,35,-6
Cc1c(C(=O)NNc2c(Cl)cccc2Cl)n(C)oc1=O,-4,98*,-1,-2,-2
COC(=O)c1ccc(N2C(=O)CC(SCC(=O)Nc3ccc(OC)cc3)C2=O)cc1 (stereo not drawn),-2,/,0,0,-2
Cc1cc(-c2nnc(CCC(=O)NCC(C)c3ccccc3)o2)no1 (stereo not drawn),-5,11,4,-13,-2
CCN(CC)c1ccc(/C=C(\C#N)c2ccccn2)cc1,2,44,7,78*,4
CCOC(=O)N/N=C\c1ccc(OC/C=C/c2ccccc2)c(OC)c1,-3,-1,1,/,?
CCC(C)(C)n1nnnc1C(c1ccc2ncccc2c1)N1CCN(c2ccc(O)cc2)CC1 (stereo not drawn),1,100*,2,-4,-4
COc1ccc(CCNC(=O)CC2COc3ccccc3O2)cc1OC (stereo not drawn),-3,-6,0,-4,6
COc1cccc(N2CCN(Cc3cccnc3)CC2)c1,-2,91*,2,-5,0
CCOCCCNC(=O)C(c1ccccc1)N(Cc1ccc2c(c1)OCO2)C(=O)CNC(C)=O (stereo not drawn),1,-4,0,3,5
O=C(NCC(c1cccs1)N1CCOCC1)c1ccc(Cl)s1 (stereo not drawn),-1,12,3,78*,-14
O=C(NNc1ccc(Cl)cc1)c1cccs1,-4,7,2,96*,82*
COCCNC(=S)N/N=C(\C)c1ccc(O)cc1,0,99*,2,/,0
COc1ccc([N+](=O)[O-])cc1NC(=O)CCS(=O)(=O)c1ccc(Br)cc1,17*,-1,5,-6,13
